From PubChem BioAssay
The source made the active and inactive calls. Unless noted, no rule for the calls is given here.

Experiments:
[1] = tested on: Wnt5a (protein binding on small-molecule microarray); test: Wnt5a binders on small-molecule microarray, primary screen, biophysical, 635/667 nm fluorescence (AID 1142); settings: 635 nm fluorescence, higher = more signal;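 also: fluorescence read at 667 nm with signal to noise per printed feature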
[2] = cell viability in Huh7 cells, primary screen, cytotoxicity control for HCV replication inhibitor project, CellTiter-Glo luminescence, basal, 48 h (AID 1143); settings: Huh7 HCV replicon, higher = more signal, called active from +8 up or from −8 down;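 also: Huh7 hepatoma cells carrying a hepatitis C replication reporter with no stimulus; test concentration not given here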
[3] = P. aeruginosa biofilm formation inhibitors, primary screen, PAO1 strain, BacTiter-Glo luminescence, LB-PBS (AID 1144); settings: 12 h, higher = more signal
[4] = CREB reporter modulators without forskolin, primary screen, cell-based, PC12, CRE-LacZ reporter, unstimulated (AID 1145); settings: no forskolin, luminescence, 4.5 h, higher = more signal, called active from +8 up or from −8 down
[5] = CREB reporter modulators under forskolin, primary screen, cell-based, PC12, CRE-LacZ reporter, forskolin-stimulated (AID 1146); settings: luminescence, 4.5 h, higher = more signal, called active from +8 up or from −8 down;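 also: PC12 cells with 6xCRE LacZ reporter stimulated by forskolin 10 µM; beta-galactosidase reporter signal reflecting CREB driven transcription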
[6] = target: Streptavidin (Streptomyces avidinii) (UniProt P22629); test: streptavidin binders on small-molecule microarray, primary screen, artefact control for SMM compound annotation, biophysical, 635/667 nm fluorescence (AID 1147); settings: streptavidin binding, higher = more signal;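 also: signal reflects streptavidin binding to arrayed compounds as a control protein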
Sequence of Streptavidin (Streptomyces avidinii) (P22629 whole entry, looked up): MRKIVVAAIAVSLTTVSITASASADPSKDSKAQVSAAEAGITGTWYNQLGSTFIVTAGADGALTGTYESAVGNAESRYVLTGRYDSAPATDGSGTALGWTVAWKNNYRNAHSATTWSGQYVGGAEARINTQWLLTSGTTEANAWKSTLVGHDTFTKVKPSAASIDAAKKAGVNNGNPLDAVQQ

[7] = small-molecule binders of probe aInhba, primary screen, biochemical, small-molecule microarray, 635/667 nm fluorescence (AID 1148); settings: higher = more signal;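 also: score merges 667nm spot fluorescence with signal-to-noise for antibody binding to printed compounds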
Torsin-1A (Homo sapiens) [8] = target: Torsin-1A (Homo sapiens) (UniProt O14656); test: torsin A binders from cell lysate, primary screen, small-molecule microarray, wild-type, 635/667 nm (AID 1149); settings: COS7 hTOR1A-WT lysate, 635 nm fluorescence, higher = more signal
Sequence of Torsin-1A (Homo sapiens) (O14656 whole entry, looked up): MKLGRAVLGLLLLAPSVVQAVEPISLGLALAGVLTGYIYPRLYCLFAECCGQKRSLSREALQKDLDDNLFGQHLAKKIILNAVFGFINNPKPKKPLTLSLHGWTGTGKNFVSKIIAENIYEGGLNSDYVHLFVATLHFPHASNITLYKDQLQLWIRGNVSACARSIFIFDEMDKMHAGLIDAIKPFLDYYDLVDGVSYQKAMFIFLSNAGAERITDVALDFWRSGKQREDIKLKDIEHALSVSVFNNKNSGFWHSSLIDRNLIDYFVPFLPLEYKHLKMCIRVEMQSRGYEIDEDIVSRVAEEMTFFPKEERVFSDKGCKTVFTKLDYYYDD

Torsin-1A (Homo sapiens) [9] = target: Torsin-1A (Homo sapiens) (UniProt O14656); test: small-molecule binders of mutant TOR1A in lysate, primary screen, cell lysate, small-molecule microarray, COS7 lysate, 635/667 nm fluorescence (AID 1150); settings: COS7 hTOR1A mutant lysate, 635 nm fluorescence, higher = more signal;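 also: score pools 667 nm emission and signal to noise measuring lysate protein binding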
[10] = tested on: Sonic hedgehog protein (Shh); test: small-molecule binders of Shh protein, primary screen, biochemical, small-molecule microarray, 635/667 nm fluorescence (AID 1151); settings: small-molecule microarray binding, 635 nm fluorescence; higher = more signal;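 also: Shh protein binding to compounds spotted on small-molecule microarray slides; score combines spot fluorescence intensity with signal-to-noise across triplicate slides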
[11] = E. coli DRC41 culture turbidity changes, primary screen, E. coli filamentation inducer project, strain DRC41, OD650, 48 h (AID 1152);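 also: E. coli MC1000 strain DRC41 lacking acrAB efflux pump and sulA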; settings: E. coli DRC41 (acrAB sulA), higher = more signal, called active from +8 up or from −8 down
[12] = small-molecule binders of probe aLefty1, primary screen, biochemical, small-molecule microarray, 635/667 nm fluorescence (AID 1153); settings: higher = more signal;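 also: score merges spot fluorescence with signal-to-noise ratio from the scanned slide images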
[13] = PSAC antagonists in infected red cells, primary screen, cell-based, P. falciparum Indochina, OD700, 1 h (AID 1154); settings: P. falciparum Indochina infected RBC osmotic lysis, higher = more signal, called active from +8 up or from −8 down
[14] = PSAC antagonists in infected red cells, primary screen, cell-based, P. falciparum Indochina, OD700, 2 h (AID 1155);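 also: lysis reports solute entry through the parasite surface anion channel PSAC; channel blockers reduce lysis of infected cells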; settings: P. falciparum Indochina infected erythrocytes, osmotic lysis OD700; higher = more signal, called active from +8 up or from −8 down
[15] = osmotic lysis modulators in infected erythrocytes, primary screen, PSAC antagonist project, cell-based, P. falciparum Indochina, OD700, 3 h (AID 1156); settings: higher = more signal, called active from +8 up or from −8 down
[16] = PSAC antagonists in infected red cells, primary screen, cell-based, P. falciparum Indochina, OD700, 18 h (AID 1157); settings: P. falciparum Indochina infected erythrocytes, osmotic lysis OD700, 18 h; higher = more signal, called active from +8 up or from −8 down
[17] = modulators of S6 phosphorylation in cells, primary screen, cell-based, A549, cytoblot, luminescence, serum-stimulated (AID 1158); settings: A549 phospho-S6 cytoblot, 5 h, higher = more signal;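 also: serum-stimulated A549 lung adenocarcinoma cells; signal is phosphorylated S6 detected by cytoblot immunostaining with HRP secondary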
[18] = target: NADPH oxidase 2 (Homo sapiens) (UniProt P04839); test: NOX2-dependent H2O2 signal modulators, primary screen, NOX inhibitor project, cell-based, HEK293-NOX2, PMA-stimulated, Amplex Red fluorescence (AID 1159); settings: 45 min, higher = more signal, called active from +8 up or from −8 down; also: test concentration not given here
Sequence of NADPH oxidase 2 (Homo sapiens) (P04839 whole entry, looked up): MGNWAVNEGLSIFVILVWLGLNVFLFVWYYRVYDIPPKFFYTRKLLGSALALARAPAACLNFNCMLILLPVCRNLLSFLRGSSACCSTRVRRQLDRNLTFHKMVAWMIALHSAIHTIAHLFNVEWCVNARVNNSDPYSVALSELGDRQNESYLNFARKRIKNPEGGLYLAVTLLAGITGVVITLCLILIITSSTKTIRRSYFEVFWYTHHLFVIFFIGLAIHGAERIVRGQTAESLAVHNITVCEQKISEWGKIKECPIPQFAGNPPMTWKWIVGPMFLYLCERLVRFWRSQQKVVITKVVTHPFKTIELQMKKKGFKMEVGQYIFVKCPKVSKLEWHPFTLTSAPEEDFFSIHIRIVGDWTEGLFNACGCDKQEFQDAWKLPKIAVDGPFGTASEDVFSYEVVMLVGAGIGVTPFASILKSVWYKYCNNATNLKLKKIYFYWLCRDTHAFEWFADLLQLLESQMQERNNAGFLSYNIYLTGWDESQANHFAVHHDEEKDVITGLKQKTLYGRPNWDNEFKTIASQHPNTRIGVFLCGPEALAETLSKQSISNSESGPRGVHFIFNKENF

[19] = target: NADPH oxidase 4 (Homo sapiens) (UniProt Q9NPH5); test: NOX4-dependent H2O2 signal modulators, primary screen, NOX inhibitor project, cell-based, HEK293-NOX4, tetracycline-induced, Amplex Red fluorescence (AID 1160); settings: 45 min, higher = more signal, called active from +8 up or from −8 down
Sequence of NADPH oxidase 4 (Homo sapiens) (Q9NPH5 whole entry, looked up): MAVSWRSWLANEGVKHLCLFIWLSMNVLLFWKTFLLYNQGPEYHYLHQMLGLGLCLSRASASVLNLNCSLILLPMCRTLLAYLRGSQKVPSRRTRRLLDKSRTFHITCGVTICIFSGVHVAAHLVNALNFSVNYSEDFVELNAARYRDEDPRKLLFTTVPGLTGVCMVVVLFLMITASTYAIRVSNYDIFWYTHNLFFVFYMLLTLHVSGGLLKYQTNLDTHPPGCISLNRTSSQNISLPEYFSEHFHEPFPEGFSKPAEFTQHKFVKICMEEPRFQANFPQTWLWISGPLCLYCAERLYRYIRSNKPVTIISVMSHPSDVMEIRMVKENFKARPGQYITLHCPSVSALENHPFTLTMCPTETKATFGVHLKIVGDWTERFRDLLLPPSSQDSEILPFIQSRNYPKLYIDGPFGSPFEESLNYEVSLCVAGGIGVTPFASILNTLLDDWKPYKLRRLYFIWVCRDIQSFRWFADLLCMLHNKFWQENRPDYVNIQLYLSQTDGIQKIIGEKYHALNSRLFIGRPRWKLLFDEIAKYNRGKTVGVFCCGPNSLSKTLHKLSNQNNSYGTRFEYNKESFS

[20] = target: NADPH oxidase 5 (Homo sapiens) (UniProt Q96PH1); test: NOX5-dependent H2O2 signal modulators, primary screen, NOX inhibitor project, cell-based, HEK293-NOX5, Amplex Red fluorescence (AID 1161); settings: HEK293-NOX5, ionomycin, 45 min, higher = more signal
Sequence of NADPH oxidase 5 (Homo sapiens) (Q96PH1 whole entry, looked up): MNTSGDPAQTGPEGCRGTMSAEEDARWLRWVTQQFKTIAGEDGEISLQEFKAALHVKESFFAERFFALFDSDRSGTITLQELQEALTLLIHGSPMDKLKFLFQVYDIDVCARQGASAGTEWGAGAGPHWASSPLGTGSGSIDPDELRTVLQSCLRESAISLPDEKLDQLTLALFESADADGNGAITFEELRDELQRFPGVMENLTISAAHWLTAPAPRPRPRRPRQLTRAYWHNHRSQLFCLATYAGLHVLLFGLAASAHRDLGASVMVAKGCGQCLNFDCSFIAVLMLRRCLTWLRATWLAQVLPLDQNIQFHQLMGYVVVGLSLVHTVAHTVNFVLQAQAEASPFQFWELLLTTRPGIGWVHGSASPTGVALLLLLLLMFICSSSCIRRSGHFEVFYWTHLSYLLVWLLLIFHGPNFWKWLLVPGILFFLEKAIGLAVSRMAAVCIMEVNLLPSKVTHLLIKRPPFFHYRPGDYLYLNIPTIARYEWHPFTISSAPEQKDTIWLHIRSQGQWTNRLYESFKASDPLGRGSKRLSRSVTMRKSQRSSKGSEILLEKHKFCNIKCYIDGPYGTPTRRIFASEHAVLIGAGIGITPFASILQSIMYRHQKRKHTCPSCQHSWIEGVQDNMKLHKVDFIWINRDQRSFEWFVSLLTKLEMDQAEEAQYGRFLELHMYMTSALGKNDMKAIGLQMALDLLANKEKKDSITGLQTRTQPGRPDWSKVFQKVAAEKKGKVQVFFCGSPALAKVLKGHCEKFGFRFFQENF

CC1CC/C=C\[C@H]2OC34C=CCN(c5ccc(Cl)cc5)C(=O)[C@H]3N(CCO)C(=O)[C@]4(C)C2C(=O)O1 (stereo not given in full)
composite z-score [1]: -0.642 | z-score [2]: -0.901 (inactive) | z-score [3]: 0.43 (inactive) | z-score [4]: 0.87 (inactive) | z-score [5]: -0.217 (inactive) | composite z-score [6]: -0.561 | composite z-score [7]: -0.128 | composite z-score (Torsin-1A (Homo sapiens) [8]): -0.433 | composite z-score (Torsin-1A (Homo sapiens) [9]): -1.01 | composite z-score [10]: -0.317 | z-score [11]: -0.209 (inactive) | composite z-score [12]: -0.485 | z-score [13]: 2.73 (inactive) | z-score [14]: 0.402 (inactive) | z-score [15]: 0.0852 (inactive) | z-score [16]: 0.382 (inactive) | z-score [17]: 1.13 | z-score [18]: 1.66 (inactive) | z-score [19]: 0.741 (inactive) | z-score [20]: 3.16

CC(C)[C@@H](CO)NC(=O)[C@H]1[C@@H](c2ccccc2)N(c2ccccc2)O[C@@H]1C
composite z-score [1]: -0.106 | z-score [2]: -0.206 (inactive) | z-score [3]: -0.736 (inactive) | z-score [4]: -0.415 (inactive) | z-score [5]: -1.35 (inactive) | composite z-score [6]: -0.327 | composite z-score [7]: 0.0953 | composite z-score (Torsin-1A (Homo sapiens) [8]): -0.261 | composite z-score (Torsin-1A (Homo sapiens) [9]): -0.0316 | composite z-score [10]: 0.463 | z-score [11]: 1.6 (inactive) | composite z-score [12]: -0.151 | z-score [13]: 0.785 (inactive) | z-score [14]: -0.0799 (inactive) | z-score [15]: -0.466 (inactive) | z-score [16]: -0.0146 (inactive) | z-score [17]: 0.444 | z-score [18]: -0.982 (inactive) | z-score [19]: 0.366 (inactive) | z-score [20]: 0.153

O=C1c2ccccc2[C@](Cc2ccccc2I)(C(=O)NC2CC2)[C@H](c2ccc(CO)cc2)N1Cc1ccccc1
composite z-score [1]: 0.384 | z-score [2]: -2.11 (inactive) | z-score [3]: -1.02 (inactive) | z-score [4]: -0.179 (inactive) | z-score [5]: 0.0053 (inactive) | composite z-score [6]: -0.248 | composite z-score [7]: 0.0633 | composite z-score (Torsin-1A (Homo sapiens) [8]): 0.189 | composite z-score (Torsin-1A (Homo sapiens) [9]): 0.7 | composite z-score [10]: 0.192 | z-score [11]: -0.102 (inactive) | composite z-score [12]: 0.284 | z-score [13]: 5.07 (inactive) | z-score [14]: 0.602 (inactive) | z-score [15]: 1.67 (inactive) | z-score [16]: 0.181 (inactive) | z-score [17]: -0.132 | z-score [18]: -0.163 (inactive) | z-score [19]: -0.127 (inactive) | z-score [20]: -0.768

CCOC(=O)C=Cc1cc([N+](=O)[O-])ccc1O
composite z-score [1]: -0.128 | z-score [2]: -4.44 (inactive) | z-score [3]: -0.283 (inactive) | z-score [4]: 0.173 (inactive) | z-score [5]: -2.08 (inactive) | composite z-score [6]: 0.572 | composite z-score [7]: -0.0523 | composite z-score (Torsin-1A (Homo sapiens) [8]): 0.437 | composite z-score (Torsin-1A (Homo sapiens) [9]): 0.328 | composite z-score [10]: -0.117 | z-score [11]: -1.72 (inactive) | composite z-score [12]: -0.104 | z-score [13]: 26 (active) | z-score [14]: 11.8 (active) | z-score [15]: 2.13 (inactive) | z-score [16]: -0.816 (inactive) | z-score [17]: 2.41 | z-score [18]: -4.11 (inactive) | z-score [19]: -2.98 (inactive) | z-score [20]: -3.76

C=CCOC(=O)[C@@H]1[C@H]2C(=O)O[C@H](c3ccccc3)[C@H](c3ccccc3)N2[C@H](c2ccc(OCCOC(=O)[C@@H]3C[C@@H]4C(=O)N[C@@H](CCCC[N+](C)(C)C)C(=O)N4[C@@H]3c3cccc(OCCO)c3)cc2)[C@@]12C(=O)Nc1ccc(I)cc12
composite z-score [1]: 0.596 | z-score [2]: -2.13 (inactive) | z-score [3]: -1.22 (inactive) | z-score [4]: 0.0084 (inactive) | z-score [5]: 1.83 (inactive) | composite z-score [6]: 0.337 | composite z-score [7]: -0.122 | composite z-score (Torsin-1A (Homo sapiens) [8]): 0.993 | composite z-score (Torsin-1A (Homo sapiens) [9]): 1.15 | composite z-score [10]: 1.99 | z-score [11]: -0.537 (inactive) | composite z-score [12]: 0.121 | z-score [13]: 2.82 (inactive) | z-score [14]: 2.58 (inactive) | z-score [15]: 2.24 (inactive) | z-score [16]: 1.01 (inactive) | z-score [17]: -1.5 | z-score [18]: 2.31 (inactive) | z-score [19]: 0.862 (inactive) | z-score [20]: 1.3

Cc1ccc(C(C)CC(O)C2C=CC3C(=O)N(c4ccccc4)C(=O)C3N2Nc2ccc([N+](=O)[O-])cc2)o1 (stereo not given)
composite z-score [1]: 0.354 | z-score [2]: -0.344 (inactive) | z-score [3]: -0.99 (inactive) | z-score [4]: 0.136 (inactive) | z-score [5]: 0.812 (inactive) | composite z-score [6]: 1.71 | composite z-score [7]: -0.0131 | composite z-score (Torsin-1A (Homo sapiens) [8]): -0.344 | composite z-score (Torsin-1A (Homo sapiens) [9]): 0.222 | composite z-score [10]: 0.442 | z-score [11]: -0.571 (inactive) | composite z-score [12]: 0.218 | z-score [13]: 9.35 (active) | z-score [14]: 2.22 (inactive) | z-score [15]: 0.0777 (inactive) | z-score [16]: 1.49 (inactive) | z-score [17]: -0.359 | z-score [18]: 0.414 (inactive) | z-score [19]: -0.521 (inactive) | z-score [20]: -1.27

CCCCC(O)C1C=CC2C(=O)N(c3ccccc3)C(=O)C2N1Nc1ccccc1F (stereo not given)
composite z-score [1]: 0.182 | z-score [2]: 0.615 (inactive) | z-score [3]: -0.571 (inactive) | z-score [4]: -0.143 (inactive) | z-score [5]: 0.569 (inactive) | composite z-score [6]: 2.09 | composite z-score [7]: 0.297 | composite z-score (Torsin-1A (Homo sapiens) [8]): 0.31 | composite z-score (Torsin-1A (Homo sapiens) [9]): 0.129 | composite z-score [10]: -0.0688 | z-score [11]: -1.06 (inactive) | composite z-score [12]: 0.328 | z-score [13]: 0.449 (inactive) | z-score [14]: 1.49 (inactive) | z-score [15]: 0.273 (inactive) | z-score [16]: 1.19 (inactive) | z-score [17]: -1.3 | z-score [18]: -1.2 (inactive) | z-score [19]: -4.93 (inactive) | z-score [20]: -1.88
